Assay in all cases: NCI-60 one-dose screen, 48 h (100 = growth as untreated, 0 = no growth, -100 = all killed)
One assay has as its system NCI-H522 lung. Conditions: 10 µM unless noted.
Another assay has as its system COLO 205 colon. Conditions: 10 µM.
In another assay the test system is MALME-3M melanoma. Conditions: 10 µM unless noted.
Another assay deals with HCT-15 colon. To be noted: 10 µM.
A further assay concerns SNB-19 CNS. Conditions: 10 µM unless noted.
For the next assay, the system named is SK-MEL-5 melanoma. To be noted: 10 µM unless noted.
For the next assay, the system named is LOX IMVI melanoma. To be noted: 10 µM unless noted.
The subject of another assay is EKVX NSCLC. Conditions: 10 µM unless noted.
A further assay concerns SN12C renal. To be noted: 10 µM unless noted.
Another assay concerns TK-10 renal. To be noted: 10 µM unless noted.
In the next assay the test system is CCRF-CEM leukemia. To be noted: 10 µM unless noted.
For a further assay, the system named is MDA-MB-435 melanoma. Conditions: 10 µM unless noted.
The subject of another assay is HCC-2998 colon. Conditions: 10 µM unless noted.
The subject of another assay is MOLT-4 leukemia. Conditions: 10 µM.
For the next assay, the system named is SR leukemia. To be noted: 10 µM.
Another assay deals with RPMI-8226 leukemia. Conditions: 10 µM unless noted.
In a further assay the test system is OVCAR-8 ovarian. Conditions: 10 µM unless noted.
Another assay relates to IGROV1 ovarian. Conditions: 10 µM.
Another assay has as its system HOP-92 NSCLC. Conditions: 10 µM unless noted.

The panel holds about 83,000 compounds, 20% with a hit somewhere; the sample as a whole holds those more often.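 Cells were grown in 96-well plates and exposed to the test compound at a single concentration for 48 hours; results are reported as percent growth, with values below 10 considered active.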 A number with no mark means an inactive call. Calls of active or inactive are those of the source.

In the case of `S=P(N1CCCCCC1)(N1CC1)N1CC1`, the growth with NCI-H522 lung is 102%; in the assay on COLO 205 colon, 93.9%; with MALME-3M melanoma, 90.3%; in the assay with HCT-15 colon, 118%; in the assay on SNB-19 CNS it was 101%; with SK-MEL-5 melanoma, 107%. The growth with LOX IMVI melanoma was 103%; in the assay on EKVX NSCLC, 119%; with SN12C renal it was 96.2%; in the assay with TK-10 renal, 98.5%; with CCRF-CEM leukemia it was 94.4%; in the assay with MDA-MB-435 melanoma, 109%. Also, in the assay with HCC-2998 colon, the growth is 93.8%.
For `COC1=CC(=O)OC(CCc2ccc3c(c2)OCO3)C1` (stereo unspecified), the growth was 76.9% in the assay with NCI-H522 lung; 108% in the assay on COLO 205 colon; 136% in the assay with MALME-3M melanoma; 103% with HCT-15 colon; 103% in the assay with SNB-19 CNS; 102% with SK-MEL-5 melanoma. The growth with LOX IMVI melanoma was 98.5%; in the assay on EKVX NSCLC, 122%; in the assay on TK-10 renal it was 102%; with CCRF-CEM leukemia it was 85.4%; in the assay on MOLT-4 leukemia, 121%; with SR leukemia it was 122%. Also, the growth in the assay with RPMI-8226 leukemia is 107%; in the assay with OVCAR-8 ovarian it was 96.1%; in the assay on IGROV1 ovarian, 116%; in the assay on MDA-MB-435 melanoma, 112%; in the assay on HCC-2998 colon, 132%.
Regarding `CC(CC(C#N)(c1ccccc1)c1ccccc1)N1CCOCC1` (stereo unspecified), the growth in the assay on HOP-92 NSCLC was 83.5%; in the assay with COLO 205 colon, 101%; in the assay on MALME-3M melanoma, 120%; in the assay on HCT-15 colon it was 102%; with SNB-19 CNS it was 92.2%; with SK-MEL-5 melanoma, 102%. Also, the growth in the assay with LOX IMVI melanoma was 102%; in the assay on SN12C renal it was 93.5%; in the assay on TK-10 renal, 105%; in the assay on MOLT-4 leukemia, 82.3%; in the assay on SR leukemia it was 84.3%; with RPMI-8226 leukemia it was 103%. Besides, in the assay on MDA-MB-435 melanoma, the growth was 118%.
Regarding `CN(C)P1(N(C)C)=NP(N(C)C)(N(C)C)=NP(N(C)C)(N(C)C)=N1`, the growth is 76% in the assay with HOP-92 NSCLC; 113% in the assay on COLO 205 colon; 106% in the assay with MALME-3M melanoma; 103% with SNB-19 CNS; 107% in the assay with SK-MEL-5 melanoma; 107% in the assay on SN12C renal. Further, the growth was 92.6% in the assay with SR leukemia; 98.1% in the assay on RPMI-8226 leukemia; 95.4% in the assay with IGROV1 ovarian; 109% in the assay on MDA-MB-435 melanoma; 111% with HCC-2998 colon.
On to `O=[As]c1ccc(C(=O)c2ccc(Oc3ccccc3)cc2)cc1` (stereo unspecified), for which the growth with NCI-H522 lung is -95.4% (active); in the assay on COLO 205 colon, -89.2% (active); with MALME-3M melanoma, -66.2% (active); in the assay on HCT-15 colon it was -78.3% (active); in the assay on SNB-19 CNS, -97.4% (active); in the assay with SK-MEL-5 melanoma it was -100% (active). Moreover, the growth was -91.2% (active) with LOX IMVI melanoma; -80.8% (active) with EKVX NSCLC; -98.8% (active) in the assay on TK-10 renal; -33.1% (active) in the assay on CCRF-CEM leukemia; -25.2% (active) with MOLT-4 leukemia; -23.9% (active) with SR leukemia. In addition, the growth in the assay on RPMI-8226 leukemia was -49.2% (active); in the assay with IGROV1 ovarian, -54.1% (active); in the assay with MDA-MB-435 melanoma, -52% (active); in the assay on HCC-2998 colon, -93.9% (active).
Turning to `C/C(=C\c1cc(C(F)(F)F)n(-c2ccc(N)cc2)n1)[C@@H]1C[C@@H]2O[C@]2(C)CCC[C@H](C)[C@H](O)[C@@H](C)C(=O)C(C)(C)[C@@H](O)CC(=O)O1`, the growth with HOP-92 NSCLC was 37.9%; in the assay on COLO 205 colon it was -45% (active); in the assay on MALME-3M melanoma, 58.1%; with HCT-15 colon it was 9.88% (active); with SNB-19 CNS, 21.1%; in the assay on LOX IMVI melanoma it was 4.2% (active). Also, the growth was 31.8% in the assay with EKVX NSCLC; 12.8% with CCRF-CEM leukemia; 4.35% (active) with MOLT-4 leukemia; -16.4% (active) with SR leukemia; 3.83% (active) in the assay with RPMI-8226 leukemia; 0.138% (active) with OVCAR-8 ovarian. The values for the growth in the assay on IGROV1 ovarian, with MDA-MB-435 melanoma and in the assay on HCC-2998 colon were 31.1%, -22.6% (active) and 8.18% (active), respectively.
For the molecule `CCC(CO)NC1CCCCC1` (stereo unspecified), the growth in the assay with NCI-H522 lung was 68.1%; in the assay with COLO 205 colon, 43.2%; in the assay on MALME-3M melanoma, 86.1%; in the assay on HCT-15 colon, 76.4%; with SNB-19 CNS, 88.3%; in the assay with SK-MEL-5 melanoma, 93.4%. In addition, the growth is 27.9% in the assay with LOX IMVI melanoma; 90% in the assay on EKVX NSCLC; 75.8% in the assay with SN12C renal; 70.8% with TK-10 renal; 1.74% (active) in the assay on SR leukemia; 97.6% in the assay with RPMI-8226 leukemia. Besides, the growth with OVCAR-8 ovarian is 78.9%; in the assay on IGROV1 ovarian, 53.9%; with MDA-MB-435 melanoma, 74.2%.
Regarding `C[C@]12CCc3sc(-c4ccc(Cl)cc4)nc3C1=CC[C@@H]1[C@@H]2CC[C@]2(C)C(=O)CC[C@@H]12`, the growth with HOP-92 NSCLC was 98.6%; in the assay on COLO 205 colon it was 97.2%; in the assay with MALME-3M melanoma it was 75%; in the assay with HCT-15 colon, 34.6%; with SNB-19 CNS, 56.2%; in the assay on SK-MEL-5 melanoma, 62.4%. Besides, the growth in the assay on LOX IMVI melanoma was 55.1%; in the assay with EKVX NSCLC it was 72.3%; with SN12C renal, 65.9%; in the assay with CCRF-CEM leukemia, 14.5%; in the assay with MOLT-4 leukemia it was 8.47% (active); in the assay with SR leukemia it was 10.9%. For the same molecule, the growth with RPMI-8226 leukemia was -17.8% (active); in the assay with OVCAR-8 ovarian it was 80.4%; in the assay with MDA-MB-435 melanoma, 75.7%; in the assay with HCC-2998 colon it was 90.4%.
For the molecule `COc1cc(C2=NN(c3ccccc3)C(c3sc(N(CCCl)CCCl)nc3Cl)C2)cc(OC)c1OC` (stereo unspecified), the growth in the assay with NCI-H522 lung is 69.1%; in the assay on COLO 205 colon it was 90.6%; in the assay with MALME-3M melanoma it was 121%; with HCT-15 colon it was 97.5%; in the assay with SNB-19 CNS, 86.4%; in the assay on SK-MEL-5 melanoma, 88.4%. Besides, the growth in the assay with LOX IMVI melanoma is 92.7%; in the assay on EKVX NSCLC it was 78.9%; in the assay on SN12C renal, 79.9%; in the assay on TK-10 renal, 102%; in the assay on CCRF-CEM leukemia it was 87.9%; with MOLT-4 leukemia it was 70.9%. For the same molecule, the growth is 84.2% in the assay with SR leukemia; 90.4% in the assay on OVCAR-8 ovarian; 106% in the assay on IGROV1 ovarian; 101% in the assay with MDA-MB-435 melanoma; 99.9% in the assay with HCC-2998 colon.
As to `S=P(Nc1ccccc1)(Nc1ccccc1)c1ccccc1`, the growth was 84.1% with HOP-92 NSCLC; 146% with COLO 205 colon; 142% with MALME-3M melanoma; 104% in the assay with HCT-15 colon; 85.3% in the assay with SNB-19 CNS; 89.1% in the assay on LOX IMVI melanoma. In addition, the growth is 90% with EKVX NSCLC; 82.5% in the assay with RPMI-8226 leukemia; 111% in the assay on OVCAR-8 ovarian; 101% with IGROV1 ovarian; 101% in the assay on MDA-MB-435 melanoma; 93.6% in the assay with HCC-2998 colon.
As for `Oc1ccc2c3c1O[C@H]1c4[nH]c5ccccc5c4C[C@@]4(O)C(C2)N(CC2CC2)CC[C@]314`, the growth is 82.9% with HOP-92 NSCLC; 96.9% in the assay with COLO 205 colon; 122% with MALME-3M melanoma; 99.7% in the assay with HCT-15 colon; 106% with SNB-19 CNS; 96.4% with SK-MEL-5 melanoma. For the same molecule, the growth is 87.3% in the assay on LOX IMVI melanoma; 103% in the assay on SN12C renal; 95% in the assay with TK-10 renal; 89.7% with CCRF-CEM leukemia; 74.4% in the assay with MOLT-4 leukemia; 79.6% in the assay with SR leukemia. The growth was 93.1% in the assay with RPMI-8226 leukemia, 93.2% in the assay with OVCAR-8 ovarian, 97.5% in the assay on IGROV1 ovarian and 90% with HCC-2998 colon.

The record behind these values is PubChem BioAssay (NCI).
